Screening data (PubChem BioAssay)
MCF10A rerep – DNA re-replication induction in MCF 10a cells; MCF 10A DNA re-replication, Hoechst nuclear intensity, 48 h; Potency, µM (highest dose often 46.1 µM), for inactives: top-dose activity, positive = re-replication, usual class: activators; 350,000 tested, 2.9% active; AID 624296; note: potency is the fitted concentration of half-maximal effect; % of control where 0% means no effect; nearly all actives have a fitted effect of over 50% in size
SW480 rerep – inducers of DNA re-replication in SW480 colon cancer cells; SW480 DNA re-replication, Hoechst DNA content imaging, 48 h; Potency, µM (top dose mostly 46.1 µM), for the others: at the top dose re-replication activation, usual class: activators; 340,000 tested, 1.8% active; note: potency is the fitted concentration of half-maximal effect; % of control where 0% means no effect; nearly all actives have a fitted effect of over 55% in size
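Cells (250 per well) received 23 nL compound or DMSO by pin tool and were kept 48 hr at 37 C, 5% CO2. Nuclei were then stained with Hoechst for 40 min and scanned for DNA content.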
BCR signal inh – blocks chronic active B-cell receptor signaling; ABC-DLBCL IkBa-CBG/CBR reporter, luminescence ratio, 4 h; Potency, µM (doses to about 46.1 µM), for the others: at the highest dose activity change, negative = inhibition, most hits filed as inhibitors; 340,000 tested, 0.05% active; active = well fitted inhibition curve with a large enough effect in the signal ratio, with a control signal flat, not every such curve was filed as active; inconclusive = small, poorly fitted or top-dose-only effect, or effect the other way, or a change in a side signal; the % refers to the signal ratio;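 note: potency is the fitted concentration of half-maximal effect; plate controls were basal doxycycline-induced cells for no effect and cells given 10 µM MG132 for full effect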
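TMD8 ABC-DLBCL cells carrying doxycycline-inducible green luciferase fused to IkappaBalpha plus unfused red luciferase were exposed to compounds (up to 46 uM) for 4 hrs at 37C. Activity came from the overlap-corrected green/red luminescence ratio.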
DT40 TDP1 CPT – DT40-hTDP1 cell growth loss with CPT; 420,000 tested, 12% active; chicken DT40 Tdp1-/-;hTDP1 cells + 20 nM CPT, ATP luminescence, 48 h; AID 686979; Potency, µM (series often up to 46.2 µM), for inactives: at the highest dose activity change, negative = growth inhibition, usual class: inhibitors; note: potency is the fitted concentration of half-maximal effect; % is set by controls: 0 for no effect and ±100 for the full control effect; nearly all actives have a fitted effect of over 55% in size
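Chicken DT40 Tdp1-/- cells complemented with human TDP1, 400 cells/well, exposed to compounds plus 20 nM camptothecin for at least 48 h at 37 C; viability read as ATP content by CellTiter-Glo luminescence.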
DT40 TDP1 no CPT – qHTS for Inhibitors of human tyrosyl-DNA phosphodiesterase 1 (TDP1): qHTS in cells in absence of CPT; 420,000 tested, 15% active; Potency, µM (titrated, usually from 46.2 µM), for the others: top-dose activity change, negative = growth inhibition, actives largely listed as inhibitors; AID 686978, 2013; DT40 Tdp1-/- hTDP1 cells, no CPT, ATP luminescence, 48 h; note: potency is the fitted concentration of half-maximal effect; % is set by controls: 0 for no effect and ±100 for the full control effect; nearly all actives have a fitted effect of over 55% in size
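Growth of hTDP1-complemented DT40 Tdp1-knockout cells is measured by ATP luminescence after at least 48 hr compound exposure at 37 °C, with DMSO substituting for the 20 nM CPT used in the parallel screen.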
IL-1B inflam inh – blocks inflammasome-driven IL-1 beta release; THP-1 LPS/ATP IL-1B secretion, AlphaLISA, 16 h; stronger effect = lower value; activity change, % at 57.5 µM; 360,000 tested, 4.7% active; in the data active = activity change below about -50%; inconclusive = mostly about -30% to -49%; note: % is set by controls: 0 for no effect and ±100 for the full control effect
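Secreted IL-1B measured by AlphaLISA bead assay after 16 h compound exposure of THP-1 cells; compounds (final up to 57.5 uM) added 1 h before LPS (250 ng/mL) and ATP (1.25 mM) stimulation; lower signal means less secretion.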
* hit, by the source's call; ? = inconclusive; / = no result given; [ ] = another dose, or the depositor's remark. This is a sample that favours compounds with a hit; in the whole collection about 19% have one here. Unless noted, calls come from the whole dose curve; as a rule, active = well fitted curve in the direction sought with a large enough effect; inconclusive = small, poorly fitted or top-dose-only effect, or another doubt; inactive = no such curve, though single readings can be large; an effect the other way counts as inactive or inconclusive.

SMILES	MCF10A rerep	SW480 rerep	BCR signal inh	DT40 TDP1 CPT	DT40 TDP1 no CPT	IL-1B inflam inh
C=C(CC[C@@H](C)[C@H]1CCC2[C@]1(C)CC[C@]13C[C@@]14CCC(OC(=O)/C=C/c1ccc(O)c(OC)c1)C(C)(C)[C@@H]4CC[C@@]23C)C(C)C (some centres undefined)	12%	1%	/	/	/	/
CCCN1CNc2c(c(=O)[nH]c(=S)n2CCc2cc(C)ccc2C)C1	/	/	/	?	13µM*	/
Cc1ccc(NC(=O)c2c(C)nc3sc(C(=O)NC4CCCC4)c(N)c3c2-c2ccco2)c(C)c1	16%	19%	-3%	2.9µM*	5.2µM*	19
CC1CCN(C(=O)c2ccc(NC(=O)c3ccccc3)cc2)CC1	3%	2%	8%	-11%	3%	-6
CCCCn1c(N)c(N(CC(C)C)C(=O)CSCC(=O)Nc2ccc(C)cc2)c(=O)[nH]c1=O	-2%	-5%	1%	-6%	-2%	-13
CCN(CC)CC(C)CNC(=O)c1cc(-c2ccc(Br)s2)nc2ccccc12 (centres undefined)	/	/	/	8.2µM*	9.2µM*	/
Cn1c(=O)c2c(nc(NCCc3ccccc3)n2Cc2ccc(Cl)cc2)n(C)c1=O	/	/	/	12µM*	10µM*	/
O=C1[C@H](Cc2ccccc2)NCCCC[C@@H](c2ccc(Cl)cc2)N1Cc1ccc(Cl)cc1	?	?	/	?	?	-50*
O=C(Nc1cccc(F)c1)C1CCCN1S(=O)(=O)c1cccc2cccnc12 (centres undefined)	8%	-3%	?	18µM*	?	15
CCOCCCNC(=S)N1CCCN(c2nc3cc(C)cc(C)c3cc2C#N)CC1	?	?	-2%	18µM*	21µM*	0
Cc1ccc(OCC(=O)NNC(=S)NC(=O)C(C)(C)C)c(Br)c1	0%	?	1%	?	18µM*	81
O=C(CCC(=O)Nc1cccc([N+](=O)[O-])c1)NCc1ccccc1	12%	-55%	?	5%	-3%	13
O=c1c(CCc2ccccc2)nc2cnc(Oc3ccccc3)nc2n1C[C@H]1CCCO1	/	/	/	?	18µM*	/
Cc1ccc(N2CCN(C(=O)NCc3noc4ccccc34)CC2C)cc1 (centres undefined)	/	/	/	21µM*	?	/
CC(C)c1ccc(OCC(=O)NNC(=S)NC(=O)C2CC2)cc1	?	?	?	?	15µM*	61
COc1cccc(C2CC(c3ccc(Cl)cc3Cl)Nc3nc(N)nn32)c1 (centres undefined)	-8%	-3%	-9%	?	23µM*	16
CCOC(=O)c1c(CSc2cccs2)n(C)c2cc(Br)c(O)c(CN(C)C)c12	5%	5%	?	16µM*	18µM*	-54*
O=C(NCCCNc1ccc([N+](=O)[O-])cc1)C(F)(F)F	-4%	-702%	1%	4%	10%	-5
CCC(C)n1c(SCC(=O)NC2CCS(=O)(=O)C2)nc2ccccc2c1=O (centres undefined)	0%	-5%	0%	-22%	-30%	-9
Cc1cccc(N(C)C(=O)Cn2cnc3nc4c(cc3c2=O)CCCC4)c1	/	/	/	-23%	-20%	/
COc1ccc2ncc3c(-c4ccc(C)c(C)c4)nn(CC(=O)NC4CCCCC4)c3c2c1	/	/	/	8.2µM*	12µM*	/
Cc1nc2cnc(N(C)C)nc2n(-c2ccccc2)c1=O	/	/	/	-9%	-8%	/
Cc1[nH]nc2oc(=O)c(CCO)c(C)c12	?	16µM*	?	-89%	4%	12
O=C(CNC(=O)Cc1ccccc1)N=Nc1c(O)[nH]c2ccccc12	0%	-1%	6%	3%	-24%	17
CCn1cc(CNC(=O)c2ccc(OC3CCN(Cc4ccccn4)CC3)cc2)cn1	-1%	-4%	1%	?	?	49
SMILES	MCF10A rerep	SW480 rerep	BCR signal inh	DT40 TDP1 CPT	DT40 TDP1 no CPT	IL-1B inflam inh
CN1CCc2c(sc(/N=C/c3c[nH]c4ccccc34)c2C(N)=O)C1	12%	-2%	?	-103%	16µM*	?
COc1ccccc1/C=C/c1onc(C)c1S(=O)(=O)N1CCC(C(=O)N2CCC(C)CC2)CC1	/	/	?	21µM*	16µM*	/
O=C(Nc1ccccc1)/C(=C/c1ccc2c(c1)OCO2)NC(=O)c1ccco1	-5%	-3%	-11%	-3%	-9%	20
Cc1ccnc(N/C=C(\C#N)c2nc(-c3cccc(Br)c3)cs2)c1	?	?	?	21µM*	18µM*	-8
CCOc1ccccc1NC(=O)CSc1nnc(CNC(=O)c2c(F)cccc2Cl)o1	0%	-5%	-20%	5%	7%	17
COc1ccc(S(=O)(=O)NC(=O)C2(C)CCN2C(=O)C2CC2)cc1 (centres undefined)	/	/	/	3%	-19%	18
CCC(=O)N[C@@H]1c2ccccc2C2(CCN(Cc3ccccn3)CC2)[C@H]1OC	/	/	/	6%	-6%	/
O=C(CSc1ccc2c(c1)OCCO2)Nc1ccc2c(c1)OCO2	-2%	-9%	-26%	?	?	-5
CCOC(=O)c1[nH]c(C)c(C(=O)O)c1C	/	/	-14%	/	/	/
O=C(c1ccc(Cl)cc1)N1CCc2c([nH]c3ccccc23)C1C(F)(F)F (centres undefined)	?	14%	16%	4%	?	5
Cc1cc(C)c(C(=O)COC(=O)c2cc([N+](=O)[O-])ccc2N2CCOCC2)cc1C	4%	-3%	0%	?	18µM*	0
COc1ccc(OC)c(CN(CCN2CCOCC2)C(=O)Nc2cccc(Cl)c2)c1	22%	13%	0%	-23%	?	-10
COc1ccc(CCNC2CC(=O)N(CCc3ccc(OC)c(OC)c3)C2=O)cc1OC (centres undefined)	-2%	-5%	?	-5%	0%	-3
CCN1CCSc2ccc(C(=O)NCc3cc(Br)ccc3OC)cc21	?	-2%	9%	16µM*	?	-23
CCOC(=O)N1CCN(S(=O)(=O)c2ccc(OCC)c3ccccc23)CC1	?	14%	-7%	16µM*	23µM*	-80*
Fc1ccc(CSc2nc3ccccc3[nH]2)cc1	2%	-4%	?	?	?	-63*
